In the supplement of paper PMC12632987:
Whole data set: some 2,300 sequences, median “median log2 fold change of GCK-ALFA target abundance (FLAG IP / Myc IP barcode read proportion)” near 0.095, cut for the lowest 2% near -0.47. Many of the other results were omitted from the sample, so the lowest values are more common in it than they were.

B1: LC3A_23_609 (protein)
chain: MYLIDFEVDLIGEPEEIEKIEKELLEALEEFLEENKDKIVDYEIEVEREELEDGRTYLSIRLKILIDGTREEAEALANEITTIASEIAPDAVISVEVEEV
B2: LC3A_147_509 (protein)
chain: YIVEIDIDLLVKNKVEEVKEKFKEIVEELKKKGYEVELEIEEEKIDENTYYVKVKITIKAETKEEAEEAANLTLDLLDKLEEELKEDILGSLISVEITEA
B3: LC3A_free_39_2183 (protein)
chain: SSEETKKLKEELLKLAEEEGEETKELAEKLIELIGEELERIKRLLELMKKLKEAGVDLKEALKEALELAEELKKKGKSKEEIAEAVLELMQDKYNLIPID
B4: LC3A_free_26_2149 (protein)
chain: DEFIDIVELDKAIDLLEELLKLLEENELASEEEKKLAKEALEEAKKETLESLKKALKLVEELLKLLKKNEKLPEETKKKLIKLAEEAIKHIKENIKIMES
B5: LC3A_3_1540 (protein)
chain: MDAAVAAALARLRAAGASAATLAAFEAAVAALRERGYDAALETLIAETDRLLGLSDALLLAFFEEVLELVETEDIDEEELIARIREIARTTLSEAEIEEL
B6: LC3A_28_1107 (protein)
chain: SSVDEENAKALAEAEKAAAAGEPAVITITVKSTDTQEDIDKKIETMEKIAEILKDVKDAAIIIDLDGEIPQEYLDKLADKGEEIEKKYPNITVIIALDEE
B7: LC3A_3_1662 (protein)
chain: AEELIEETLAWLREQGRSEETLEAAREAMTALKEKGYYEALETFAELLRELADLSDELLLELAEEVLELVETSDLDEESMTEEIREIARTIRSEAEIEEL
B8: LC3A_132_247 (protein)
chain: SEEELEKALEELKEILEKIVELLKAGKDPLPQIVKLEELAREIAKKLSLEETEKLVDEAIEYAEELFEKELDPNDEEARRTLDIIEMSLEGVLIEKELES
B9: LC3A_132_248 (protein)
chain: SEEELKEALEELKEILEKIVEALKNGEDPLPLIVELEEKALEIAEKLSLEETEELIDEAKEYAEELFEEELDPNDEEARRTLDIIEMLLDGVLIEKELKS
B10: LC3A_132_246 (protein)
chain: SEEEYKKALAELKEIIDKIVELLKEGKDPLPAIVELEEKAREIAEKLSLEETEKLVEETIEYAEKRFEEELDPNDEEARRTLDIIEMLLEGVLIEKELRS
B11: LC3A_28_830 (protein)
chain: SKIEERIAKFKAEAEAAKASQEPATLTITVTSEDTVEEAKKIAEAMKEEAEKLKDVPDIGIVIDTDGKIDPEVLKILTDTADEIEEKYPNVTVIIALPEE
B12: LC3A_23_622 (protein)
chain: MYKVTVEADTIATPEEAEKYIKLVKEKVEEIKEKYKDKIEEVKLEIEREELPDGTVYLHITVTIIVKDDEELAQKLKNELVDFFDKNIPNGVISYEIEKL
B13: LC3A_free_46_2410 (protein)
chain: YVAEIDVDALAETKEKAEEFAKKIEEAAKEIAKEYGIEVEIEVKISKDEDGTYFVEIEITLEAETKETLEKAVNELIDKIEEIAEELGVSIIISYEISEA
B14: LC3A_28_1055 (protein)
chain: SAVEEQIKKALEEAKELAAKGEEALIEIEIEEDDTEEDVEKKLKTIEEIAEINKDLPSTSIIVNVNNKNKEEVTKKFADLGDELEKKYPNVTVIIALSEE
B15: LC3A_28_1327 (protein)
chain: SELEEQLEKQRKEALELAEKGEDVLIEVTITPETTLEEAEELMEKLRELVKEVAPKVKVSIVVDVEGGVSQEVIDAIAEKADEIEKEYPNATVIIALDED
B16: LC3A_free_39_2199 (protein)
chain: SEEEEEEAEEEILELAEEEGEEALEAAEELLEELEGNLELVEAVLEQVKRAKEEGADVLELLKRLLELVRKLQEEGKSEEEIIEAIEEEADVIINLIPID
B17: LC3A_28_1010 (protein)
chain: MSVVEETKKEAEKALEEAKKGNDAYLEIKITKDTTLEEVKEIGKIIEETAKKISEIENVKLYIVVDDDSNEEKHNIILDKLDEIEKKYPNVSSIVAYTDE
B18: LC3A_3_1354 (protein)
chain: SEELIEEQIERLREAGFSEEVLEAARAAFEGLAAQGHEEGIELLTEALLKHKDAPEEKKLRVLNNLLAEVQANPNLTQEEVEELVKLADLDLAIEELDEE
B19: LC3A_132_313 (protein)
chain: SEKKYEEIKKKLEELLKEAEKNINDKEKVEELLKEIRKLLEEAEKELSPEQVKELYDFVADRLYKLSLKADEAGKEDVSLLLDAAAIEAASKALKAEKKI

molecular target: MAP1LC3A, Q9H492; experiment: median log2 fold change of GCK-ALFA target abundance (FLAG IP / Myc IP barcode read proportion) (log2 ratio); each designed protein is fused to an ALFA-tag nanobody in HEK293 cells to bring the named protein to FLAG-tagged glucokinase (GCK); Myc marks an untargeted standard; higher = target protein stabilised (more abundant); details: target protein: 3xFLAG-MCP-GCK-ALFA reporter; HEK293 landing pad (RPLP)
Experimental: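 LABEL-seq trans screen in HEK293 landing-pad cells. Each de novo designed 100-aa effector handle, binding the indicated effector (E3 ligase, DUB or autophagy protein), is fused to a constant NbALFA target handle and induced with 2 ug/mL doxycycline. A FLAG-MCP-GCK-ALFA target and a Myc-MCP standard reporter were transfected, and after 48 h circRNA barcodes were recovered by anti-FLAG and anti-Myc IP and sequenced. The value is the median across barcodes (at least 3 per design) of log2(FLAG/Myc read-proportion ratio), with the two transfection replicates pooled. Negative values mean degradation and positive values mean stabilisation of the target.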

Binder | median log2 fold change
B1 | -0.664
B2 | -0.0549
B3 | 0.066
B4 | -0.0408
B5 | 0.222
B6 | 0.154
B7 | -0.0559
B8 | -0.371
B9 | -0.698
B10 | -0.415
B11 | 0.132
B12 | -0.561
B13 | 0.0318
B14 | 0.0494
B15 | -0.563
B16 | 0.103
B17 | -0.515
B18 | 0.184
B19 | -0.171
